Screening data: PubChem, several laboratories
Rv3671c protease = inhibitors of M. tuberculosis serine protease Rv3671c; P9WHR9; hit rate 0.048% among 320,000; AID 2606; inhibition, % at 5.96 µM; in the data active = inhibition above about 38%;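 note: extracellular domain of Rv3671c used as enzyme; 0% = enzyme with DMSO and 100% = no enzyme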
Mtb UGM inh = blocks M. tuberculosis UGM enzyme; purified UGM, fluorescence polarization probe displacement; inhibition, % at 10 µM; hit rate 0.06% among 320,000; in the data active = inhibition above about 10%, passing the limit was not always enough
Target sequence (P9WIQ1 whole entry, looked up): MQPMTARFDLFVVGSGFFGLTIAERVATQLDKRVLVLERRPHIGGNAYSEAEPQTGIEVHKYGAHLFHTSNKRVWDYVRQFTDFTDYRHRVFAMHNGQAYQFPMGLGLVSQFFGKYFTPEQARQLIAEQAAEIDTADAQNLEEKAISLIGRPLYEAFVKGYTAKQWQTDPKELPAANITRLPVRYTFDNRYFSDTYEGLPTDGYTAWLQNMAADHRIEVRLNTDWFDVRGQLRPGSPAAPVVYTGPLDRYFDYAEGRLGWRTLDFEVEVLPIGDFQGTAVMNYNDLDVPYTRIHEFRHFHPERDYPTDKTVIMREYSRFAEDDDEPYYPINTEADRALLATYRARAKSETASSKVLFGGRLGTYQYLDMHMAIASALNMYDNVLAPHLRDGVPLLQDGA
GDH-TPI counter = inhibits GDH-TPI coupling enzymes, artifact for Mtb FBA screen | inhibition, % at 4.8 µM | hit rate 1.2% among 360,000 | GDH-TPI coupled enzyme counterscreen, NADH absorbance; in the data active = inhibition above about 30%;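 note: 0% = DMSO wells and 100% = wells lacking the enzyme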
RecA splice inh = inhibitors of M. tuberculosis RecA intein splicing | inhibition, % (concentration not given with the values) | P9WHJ3 | cell-free RecA intein splicing, fluorescence | AID 2221 | hit rate 0.75% among 290,000; in the data active = inhibition above about 30%;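 note: 0% = vehicle wells and 100% = reference inhibitor control wells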
Mtb FBA inh = inhibits M. tuberculosis FBA enzyme; AID 588726; inhibition, % at 1 µM; purified M. tuberculosis FBA, fluorescence read-out; P9WQA3; hit rate 2.3% among 360,000; in the data active = inhibition above about 27%;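 note: 0% = vehicle and 100% = reference inhibitor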
Mtb betalactam = beta-lactam sensitization of Mtb H37Rv; M. tuberculosis H37Rv growth with meropenem, percent inhibition; inhibition, % at 25 µM; hit rate 0.27% among 330,000; AID 434955; call rule not given here;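 note: growth measured after seven days incubation then overnight dye step; 0% = bacteria only wells and 100% = bacteria with antibiotic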
An asterisk follows results filed as active. Sampled rows, rich in hits. Any-hit rate of the full collection: about 4%.

What do the screens show for `Cc1c(OC(C)C(=O)NCCCN2CCCC2=O)ccc2c3c(c(=O)oc12)CCCC3` (stereo not drawn)?
Rv3671c protease: -3.4; Mtb UGM inh: 0.1; GDH-TPI counter: 3.0; RecA splice inh: -2.4; Mtb FBA inh: 43.0*; Mtb betalactam: 7.0

How did Cc1ccsc1/C=C(\C#N)C(=O)NCc1ccco1 do in these assays?
Rv3671c protease: -4.8; Mtb UGM inh: -3.9; GDH-TPI counter: 32.2*; RecA splice inh: -3.5; Mtb FBA inh: -4.2; Mtb betalactam: -4.7

How did COc1ccc2c(c1)/C(=C\c1cccc(/C=C3/C(=O)Nc4ccc(OC)cc43)n1)C(=O)N2 do in these assays?
GDH-TPI counter: 33.5*; Mtb FBA inh: -1.1

Results for Cn1cc(-c2cccc3nncn23)cn1 ?
GDH-TPI counter: 15.5; Mtb FBA inh: 5.9

How did CC1(CC(=O)O)C(=O)N=C2C=CC=CN21 (stereo not drawn) do in these assays?
GDH-TPI counter: 1.5; RecA splice inh: -1.0; Mtb FBA inh: 166.6*

Results for Cc1cc(C)c2nc(C)cc(Nc3ccc(C(=O)NCCO)cc3)c2c1 ?
Rv3671c protease: 6.0; Mtb UGM inh: 2.9; GDH-TPI counter: 58.6*; RecA splice inh: 1.8; Mtb FBA inh: 4.4; Mtb betalactam: -6.7

What do the screens show for `Cc1ccc(S(=O)(=O)/N=C/c2ccc(N(C)C)cc2)cc1`?
Rv3671c protease: 1.1; Mtb UGM inh: -2.1; GDH-TPI counter: 35.0*; RecA splice inh: -6.2; Mtb FBA inh: -1.5; Mtb betalactam: 3.4

How did CCC(=O)OCc1cc(=O)oc2ccc3ccccc3c12 do in these assays?
Rv3671c protease: 2.5; Mtb UGM inh: -4.8; GDH-TPI counter: 16.4; RecA splice inh: -4.7; Mtb FBA inh: 170.0*; Mtb betalactam: 8.8

What do the screens show for `CCOc1cc(/C=N/Nc2nn3cnnc3c3ccccc23)ccc1O`?
Rv3671c protease: 3.9; Mtb UGM inh: -0.6; GDH-TPI counter: 32.1*; RecA splice inh: -5.2; Mtb FBA inh: -0.8; Mtb betalactam: -3.8

Results for O=C(O)c1cccc(C(=O)c2cccc(C(=O)O)c2)c1 ?
Rv3671c protease: -8.1; Mtb UGM inh: 0.0; GDH-TPI counter: 1.9; RecA splice inh: 1.3; Mtb FBA inh: -0.9; Mtb betalactam: -5.3

What do the screens show for `COc1ccc(CNC(=O)c2cc3ccccc3oc2=O)cc1`?
Rv3671c protease: -12.3; Mtb UGM inh: 2.9; GDH-TPI counter: 14.7; RecA splice inh: 5.8; Mtb FBA inh: 3.4; Mtb betalactam: 36.0

What do the screens show for `N#C/C(=C\c1ccccc1)c1ccccn1`?
Rv3671c protease: -4.2; Mtb UGM inh: 2.0; GDH-TPI counter: 7.5; RecA splice inh: -1.3; Mtb FBA inh: 1.6; Mtb betalactam: -6.6

How did COc1ccccc1C1C(C(C)=O)=C(O)C(=O)N1c1ccc(O)cc1 (stereo not drawn) do in these assays?
Rv3671c protease: -1.1; Mtb UGM inh: 0.8; GDH-TPI counter: 42.0*; RecA splice inh: -0.6; Mtb FBA inh: -1.2; Mtb betalactam: 8.5

How did O=C(Nc1ccnn1C1CCNCC1)c1ccc2c(c1)OCO2 do in these assays?
GDH-TPI counter: 11.8; Mtb FBA inh: -2.5

Results for Cc1ccc2nc(-c3cccc(S(=O)(=O)N4CCCC4)c3)cn2c1 ?
Rv3671c protease: -3.0; Mtb UGM inh: -2.3; GDH-TPI counter: 10.6; RecA splice inh: 0.4; Mtb FBA inh: 3.5; Mtb betalactam: -2.8

Results for COc1ccccc1N=Cc1c(C)c(C#N)c2[nH]c3ccccc3n2c1=O ?
Rv3671c protease: 4.5; Mtb UGM inh: 0.6; GDH-TPI counter: 0.0; RecA splice inh: -1.8; Mtb FBA inh: 9.2; Mtb betalactam: 100.1

How did Cc1ccc(S(=O)(=O)NC(C(=O)Oc2ccc3c(C)c(Cl)c(=O)oc3c2)c2ccccc2)cc1 (stereo not drawn) do in these assays?
Rv3671c protease: 8.8; Mtb UGM inh: -1.3; GDH-TPI counter: 6.7; RecA splice inh: -98.7; Mtb FBA inh: active; Mtb betalactam: 89.4

How did O=C1NC(=S)N/C1=C\C=C\c1ccccc1 do in these assays?
Rv3671c protease: 4.5; Mtb UGM inh: -0.2; GDH-TPI counter: 33.2*; RecA splice inh: -1.0; Mtb FBA inh: 1.1; Mtb betalactam: -0.8

Results for O=C(Cc1cccs1)N=Nc1c(O)[nH]c2ccccc12 ?
Rv3671c protease: -1.4; Mtb UGM inh: 6.4; GDH-TPI counter: 14.1; RecA splice inh: 1.5; Mtb FBA inh: -2.7; Mtb betalactam: -3.9

How did COc1ccc(CN(C(=O)c2cccs2)c2ccccc2C(=O)O)cc1 do in these assays?
Rv3671c protease: 5.4; Mtb UGM inh: 2.5; GDH-TPI counter: 15.8; RecA splice inh: -1.6; Mtb FBA inh: 6.6; Mtb betalactam: -5.3

Results for COc1ccc(-c2c[nH]c(=O)[nH]c2=O)cc1OC ?
Rv3671c protease: 1.8; Mtb UGM inh: -1.7; GDH-TPI counter: -2.9; RecA splice inh: -6.9; Mtb FBA inh: 4.9; Mtb betalactam: -4.2

Results for O=C(Nc1ccc(C(=O)O)cc1)/C(=C/c1ccc2c(c1)OCO2)NC(=O)c1cccc(Br)c1 ?
Rv3671c protease: 0.9; Mtb UGM inh: -0.1; GDH-TPI counter: 22.0; RecA splice inh: 1.2; Mtb FBA inh: -3.0; Mtb betalactam: -1.4

Results for O=C(CNC(=O)c1cccc(OC(F)F)c1)OCc1cc(=O)n2cc(Br)ccc2n1 ?
Rv3671c protease: -8.2; GDH-TPI counter: 30.9*; RecA splice inh: -1.7; Mtb FBA inh: 1.4; Mtb betalactam: 2.4

What do the screens show for `CCc1ccccc1NC(=O)CNC(=O)CSC(=S)N1CCCC1`?
Rv3671c protease: -3.5; Mtb UGM inh: -0.9; GDH-TPI counter: 0.7; Mtb FBA inh: 2.8; Mtb betalactam: 10.4

How did COC(=O)[C@H]1C[C@H](OC(=O)NCc2ccco2)[C@@]2(O)CN(S(=O)(=O)c3ccc(C)cc3)CC2[C@H]1C(=O)OC (stereo partly drawn) do in these assays?
GDH-TPI counter: 2.8; Mtb FBA inh: 2.9

How did CNC(=O)/C(C#N)=C/c1c(N2CCN(c3cccc(Cl)c3)CC2)nc2c(C)cccn2c1=O do in these assays?
Rv3671c protease: 0.7; Mtb UGM inh: 1.0; GDH-TPI counter: 10.7; RecA splice inh: -167.7; Mtb FBA inh: 25.1; Mtb betalactam: -0.2

Results for c1csc(-c2ccnc3ncnn23)c1 ?
Rv3671c protease: 5.1; Mtb UGM inh: -0.8; GDH-TPI counter: 24.0; RecA splice inh: -1.0; Mtb FBA inh: 160.2*; Mtb betalactam: -4.5

Results for CCOC(=O)c1cc2ccc(OC)cc2oc1=O ?
Rv3671c protease: 0.1; Mtb UGM inh: 2.7; GDH-TPI counter: 42.5*; RecA splice inh: -5.1; Mtb FBA inh: active; Mtb betalactam: 12.0

Results for Cc1cccc(NC(=O)c2cccc(S(=O)(=O)N(C)C3CCCCC3)c2)n1 ?
GDH-TPI counter: 3.5; Mtb FBA inh: -0.2
